Results filed as inconclusive are left out. A call without a number means that no potency is given here. Calls of active or inactive are those of the source. Calls come from the whole dose curve; as a rule, active = well fitted activation curve with a large enough effect; inconclusive = small, poorly fitted or top-dose-only effect; inactive = flat fitted curve, though single readings scatter.

The experiment in a line: qHTS assay to identify small molecule phospholipidosis (PLD) inducers (AID 1259344). Conditions: HepG2 phospholipidosis, LipidTOX Red imaging, 24 h; series mostly up to 38.3 µM. The essentials: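 Read-out is LipidTOX Red fluorescence (ex 595/em 615) imaged in HepG2 cells after 24 h compound exposure at 37 C, with Hoechst nuclear counterstain (ex 352/em 461) allowing per-cell normalisation.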
A general note: In qHTS, concentration-response curves come from the screen itself.
With `CCOc1ccc(NC(=S)Nc2ccc(OCC)cc2)cc1`, the Potency entry is “inactive”.

For the compound `NC(=S)NS(=O)(=O)c1ccc(N)cc1`, the Potency result is “inactive”.

Regarding `O=P(O)(O)C(O)(Cn1ccnc1)P(=O)(O)O`, the Potency entry is “inactive”.

On to `CC1(C)CCC(NC(=O)[C@@H](N)CCC(=O)O)CC1`, for which the Potency entry was “inactive”.

`Cc1cc(CC(C)CC(C)(C)C)n(O)c(=O)c1` (centres undefined) (tested in a mixture with another compound): the Potency result was “inactive”.

Regarding `NCC1CCC(C(=O)O)CC1` (centres undefined), the Potency entry is “inactive”.

`COc1c(O)cc2c(c1O)[C@@H]1O[C@H](CO)[C@@H](O)[C@H](O)[C@H]1OC2=O`: the Potency result is “inactive”.

Take `CCN(CC)C(=O)c1cccnc1`: the Potency result was “inactive”.

With `NCCCC[C@H](NC(=O)[C@@H]1CCCN1C(=O)[C@@H]1CSSC[C@H](N)C(=O)N[C@@H](Cc2ccc(O)cc2)C(=O)N[C@@H](Cc2ccccc2)C(=O)N[C@@H](CCC(N)=O)C(=O)N[C@@H](CC(N)=O)C(=O)N1)C(=O)NCC(N)=O`, the Potency result is “inactive”.

Regarding `CCCCCCCCCCCCCCCC(=O)OC[C@H](COP(=O)([O-])OCC[N+](C)(C)C)OC(=O)CCCCCCCCCCCCCCC`, the Potency entry is “inactive”.

On to `N[C@@H](Cc1ccc(O)c(O)c1)C(=O)O`, for which the Potency entry was “inactive”.

With `NC(=O)CC[C@@H]1NC(=O)[C@H](Cc2ccccc2)NC(=O)[C@H](Cc2ccc(O)cc2)NC(=O)[C@@H](N)CSSC[C@@H](C(=O)N2CCC[C@H]2C(=O)N[C@@H](CCCN=C(N)N)C(=O)NCC(N)=O)NC(=O)[C@H](CC(N)=O)NC1=O`, the Potency entry is “inactive”.

Consider `CC(=O)N[C@@H](C=O)[C@H](O)[C@H](O)[C@@H](O)CO`, for which the Potency result was “inactive”.

As to `CC/C=C\C/C=C\C/C=C\C/C=C\C/C=C\C/C=C\CCC(=O)O`, the Potency result is “inactive”.

Source of the values: PubChem BioAssay (Tox21).
